The experiment deals with furin, P09958. Nature of the experiment: furin cleavage Z-score vs untreated control; higher = more cleavage, active = 3.5 or more, inactive = 1 or less, 8 variable residues between constant flanks. An outline of the steps: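 The cleavage Z-score is the log read count relative to furin-free reactions, lowess-adjusted and scaled by median absolute deviation. Counts came from sequencing DNA released from bead-bound 8-mer peptide–cDNA fusions after digestion with purified furin for 7.5, 15 or 30 min.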

The other results are listed elsewhere or left out. No count for the full screen is at hand.
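Further: purified furin at 1:10 enzyme:substrate in 50 mM HEPES pH 7.5.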

furin, P09958, sequence (P09958 whole entry, the tested form may be a part): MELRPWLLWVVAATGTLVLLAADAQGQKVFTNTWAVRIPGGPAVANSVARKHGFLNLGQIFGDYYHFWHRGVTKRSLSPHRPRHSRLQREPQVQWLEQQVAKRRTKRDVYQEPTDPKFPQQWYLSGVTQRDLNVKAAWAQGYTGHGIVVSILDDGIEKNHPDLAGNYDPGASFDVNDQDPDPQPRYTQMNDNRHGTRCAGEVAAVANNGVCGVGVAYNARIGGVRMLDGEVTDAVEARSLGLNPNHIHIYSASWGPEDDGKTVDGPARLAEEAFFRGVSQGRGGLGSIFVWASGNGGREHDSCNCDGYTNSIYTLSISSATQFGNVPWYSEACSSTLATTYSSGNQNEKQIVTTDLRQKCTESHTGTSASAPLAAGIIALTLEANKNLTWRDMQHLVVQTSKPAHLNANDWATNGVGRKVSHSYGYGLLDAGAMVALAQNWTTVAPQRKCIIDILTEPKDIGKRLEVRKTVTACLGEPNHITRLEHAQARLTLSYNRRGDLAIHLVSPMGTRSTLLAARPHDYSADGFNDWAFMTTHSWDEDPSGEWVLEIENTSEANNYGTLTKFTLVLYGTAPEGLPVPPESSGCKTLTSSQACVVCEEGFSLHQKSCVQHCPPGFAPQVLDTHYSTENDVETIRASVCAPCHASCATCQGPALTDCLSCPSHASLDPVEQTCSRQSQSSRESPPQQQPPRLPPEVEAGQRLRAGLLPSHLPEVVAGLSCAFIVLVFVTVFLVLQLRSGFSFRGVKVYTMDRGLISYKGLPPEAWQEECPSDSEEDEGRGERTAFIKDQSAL

B1: HC2518 (peptide)
chain: CASTTCSAHLAGNASASA
B1: the “furin cleavage Z-score” value by setting is: (7.5 min) -0.961 (inactive); (15 min) -1.68 (inactive); (30 min) -0.439 (inactive).

B2: FS-1225 (peptide)
chain: CAKTSRSRRRAGNASASA
For the sequence B2, the “furin cleavage Z-score” value runs as follows: (7.5 min) 5.45 (active); (15 min) 6.99 (active); (30 min) 6.15 (active).

B3: FS-1448 (peptide)
chain: CADPSRSRRRAGNASASA
Consider B3, for which the “furin cleavage Z-score” value (7.5 min) is 0.778 (inactive), the “furin cleavage Z-score” value (15 min) was 3.15 and the “furin cleavage Z-score” value (30 min) was 3.47.

B4: FS-2839 (peptide)
chain: CARVKRSRRRAGNASASA
Consider B4, for which the “furin cleavage Z-score” value reads like this: (7.5 min) 10.1 (active); (15 min) 10.8 (active); (30 min) 9.23 (active).

B5: HC186 (peptide)
chain: CAKTSERSQPAGNASASA
On to B5, for which the “furin cleavage Z-score” value (7.5 min) is 2.56, the “furin cleavage Z-score” value (15 min) was -0.461 (inactive) and the “furin cleavage Z-score” value (30 min) was 0.776 (inactive).

B6: FS-329 (peptide)
chain: CAGESRSRRRAGNASASA
As for B6, the “furin cleavage Z-score” value is 2.73 (7.5 min), 3.06 (15 min) and 3.66 (active) (30 min).

B7: HC557 (peptide)
chain: CAMWPLLLLLAGNASASA
For B7, the “furin cleavage Z-score” value runs as follows: (7.5 min) 0.169 (inactive); (15 min) 0.292 (inactive); (30 min) -0.0686 (inactive).

B8: HC497 (peptide)
chain: CAQVLPCSFTAGNASASA
Turning to B8, the “furin cleavage Z-score” value by setting is: (7.5 min) 1.05; (15 min) -1.13 (inactive); (30 min) 0.347 (inactive).

B9: HC2075 (peptide)
chain: CAVVCCSMHYAGNASASA
As for B9, the “furin cleavage Z-score” value by setting is: (7.5 min) -0.613 (inactive); (15 min) 1.54; (30 min) 1.45.

B10: HC1338 (peptide)
chain: CASSTSGITGAGNASASA
In the case of B10, the “furin cleavage Z-score” value (7.5 min) was -0.675 (inactive), the “furin cleavage Z-score” value (15 min) is -0.0853 (inactive) and the “furin cleavage Z-score” value (30 min) was -0.923 (inactive).

B11: HC2165 (peptide)
chain: CAELVTSTWVAGNASASA
As to B11, the “furin cleavage Z-score” value reads like this: (7.5 min) 1.19; (15 min) -1.53 (inactive); (30 min) 0.617 (inactive).

B12: FS-1137 (peptide)
chain: CALSDRKKRLAGNASASA
For B12, the “furin cleavage Z-score” value was 4.97 (active) (7.5 min), 5.99 (active) (15 min) and 4.87 (active) (30 min).

B13: HC1600 (peptide)
chain: CALPPIIQRLAGNASASA
Take B13: the “furin cleavage Z-score” value reads like this: (7.5 min) -1.17 (inactive); (15 min) -0.382 (inactive); (30 min) -0.2 (inactive).

B14: FS-1154 (peptide)
chain: CAQYWRDKRLAGNASASA
As for B14, the “furin cleavage Z-score” value was 0.77 (inactive) (7.5 min), 0.402 (inactive) (15 min) and 0.0823 (inactive) (30 min).

B15: FS-351 (peptide)
chain: CALMHRKKRLAGNASASA
For the sequence B15, the “furin cleavage Z-score” value is, setting by setting: (7.5 min) 8.68 (active); (15 min) 11 (active); (30 min) 9.08 (active).

B16: FS-1528 (peptide)
chain: CAGSLRKKRLAGNASASA
Take B16: the “furin cleavage Z-score” value is, setting by setting: (7.5 min) 8.24 (active); (15 min) 9.41 (active); (30 min) 8.69 (active).

B17: FS-729 (peptide)
chain: CATPARKKRLAGNASASA
In the case of B17, the “furin cleavage Z-score” value (7.5 min) is 7.39 (active), the “furin cleavage Z-score” value (15 min) was 8.85 (active) and the “furin cleavage Z-score” value (30 min) was 8.77 (active).

B18: HC2157 (peptide)
chain: CASVVTSTWVAGNASASA
In the case of B18, the “furin cleavage Z-score” value was 1.21 (7.5 min), -0.109 (inactive) (15 min) and 0.831 (inactive) (30 min).

B19: HC1357 (peptide)
chain: CAGEPGDPDLAGNASASA
For B19, the “furin cleavage Z-score” value is, setting by setting: (7.5 min) -1.27 (inactive); (15 min) -0.0644 (inactive); (30 min) 0.75 (inactive).

B20: HC2308 (peptide)
chain: CAWVPCHRPSAGNASASA
Consider B20, for which the “furin cleavage Z-score” value is, setting by setting: (7.5 min) -0.717 (inactive); (15 min) 2.59; (30 min) 0.688 (inactive).

B21: HC2392 (peptide)
chain: CAEVPCHRESAGNASASA
B21: the “furin cleavage Z-score” value (7.5 min) was 0.318 (inactive), the “furin cleavage Z-score” value (15 min) turned out to be 1.09 and the “furin cleavage Z-score” value (30 min) was 0.395 (inactive).

B22: HC892 (peptide)
chain: CADFSLDPTFAGNASASA
As to B22, the “furin cleavage Z-score” value was 0.169 (inactive) (7.5 min), -0.616 (inactive) (15 min) and -1.12 (inactive) (30 min).

B23: HC845 (peptide)
chain: CATTGEIPFYAGNASASA
For the sequence B23, the “furin cleavage Z-score” value (7.5 min) is -1.32 (inactive), the “furin cleavage Z-score” value (15 min) was -1.97 (inactive) and the “furin cleavage Z-score” value (30 min) is 0.0887 (inactive).

B24: HC1535 (peptide)
chain: CAVQEDAASLAGNASASA
As to B24, the “furin cleavage Z-score” value was -1.62 (inactive) (7.5 min), -0.428 (inactive) (15 min) and -0.272 (inactive) (30 min).

B25: HC296 (peptide)
chain: CALCSALYVGAGNASASA
B25: the “furin cleavage Z-score” value is, setting by setting: (7.5 min) -0.409 (inactive); (15 min) -0.564 (inactive); (30 min) 0.88 (inactive).

B26: HC1687 (peptide)
chain: CAMFECSQHLAGNASASA
In the case of B26, the “furin cleavage Z-score” value was -0.00522 (inactive) (7.5 min), -0.149 (inactive) (15 min) and -0.982 (inactive) (30 min).

B27: HC87 (peptide)
chain: CAVVCWSMSYAGNASASA
On to B27, for which the “furin cleavage Z-score” value was -0.794 (inactive) (7.5 min), -0.454 (inactive) (15 min) and -0.791 (inactive) (30 min).

B28: FS-881 (peptide)
chain: CATPRRQKRLAGNASASA
For the sequence B28, the “furin cleavage Z-score” value runs as follows: (7.5 min) 9.61 (active); (15 min) 11.3 (active); (30 min) 9.49 (active).

B29: FS-1162 (peptide)
chain: CARSQRSWRLAGNASASA
As for B29, the “furin cleavage Z-score” value reads like this: (7.5 min) -0.897 (inactive); (15 min) -0.415 (inactive); (30 min) -1.15 (inactive).

B30: FS-472 (peptide)
chain: CAPGPRPRRDAGNASASA
In the case of B30, the “furin cleavage Z-score” value runs as follows: (7.5 min) 14.1 (active); (15 min) 15 (active); (30 min) 10.8 (active).

B31: FS-1045 (peptide)
chain: CAPEPREQRDAGNASASA
Consider B31, for which the “furin cleavage Z-score” value reads like this: (7.5 min) -0.201 (inactive); (15 min) -0.175 (inactive); (30 min) -0.45 (inactive).

B32: FS-167 (peptide)
chain: CAGSRRWGRYAGNASASA
With B32, the “furin cleavage Z-score” value by setting is: (7.5 min) -0.565 (inactive); (15 min) 1.19; (30 min) 2.01.

B33: FS-3090 (peptide)
chain: CARSPRPRGDAGNASASA
B33: the “furin cleavage Z-score” value runs as follows: (7.5 min) 0.374 (inactive); (15 min) -0.595 (inactive); (30 min) 0.318 (inactive).

B34: HC1566 (peptide)
chain: CAPLARAAWEAGNASASA
For B34, the “furin cleavage Z-score” value runs as follows: (7.5 min) 0.967 (inactive); (15 min) 1.75; (30 min) 0.234 (inactive).

B35: FS-556 (peptide)
chain: CAPLARPRRDAGNASASA
As to B35, the “furin cleavage Z-score” value is, setting by setting: (7.5 min) 9.88 (active); (15 min) 7.62 (active); (30 min) 6.73 (active).

B36: FS-789 (peptide)
chain: CAGSRRPRRDAGNASASA
Regarding B36, the “furin cleavage Z-score” value runs as follows: (7.5 min) 13.1 (active); (15 min) 13 (active); (30 min) 10.2 (active).

B37: FS-602 (peptide)
chain: CAKHNRPRRDAGNASASA
With B37, the “furin cleavage Z-score” value is 12.5 (active) (7.5 min), 11.7 (active) (15 min) and 9.21 (active) (30 min).

B38: HC1686 (peptide)
chain: CAMMECSQHLAGNASASA
Regarding B38, the “furin cleavage Z-score” value reads like this: (7.5 min) -0.328 (inactive); (15 min) 0.731 (inactive); (30 min) 0.7 (inactive).

B39: HC143 (peptide)
chain: CAEVVTVTWVAGNASASA
As to B39, the “furin cleavage Z-score” value was -0.0202 (inactive) (7.5 min), -1.22 (inactive) (15 min) and 0.0435 (inactive) (30 min).

B40: HC1597 (peptide)
chain: CASIEPLDLPAGNASASA
Regarding B40, the “furin cleavage Z-score” value is -0.888 (inactive) (7.5 min), 1.4 (15 min) and -0.00883 (inactive) (30 min).

B41: FS-863 (peptide)
chain: CARRERSIKSAGNASASA
As for B41, the “furin cleavage Z-score” value (7.5 min) was 3.74 (active), the “furin cleavage Z-score” value (15 min) was 6.21 (active) and the “furin cleavage Z-score” value (30 min) was 7 (active).

B42: FS-1924 (peptide)
chain: CARRWRSLRPAGNASASA
For the sequence B42, the “furin cleavage Z-score” value was -0.388 (inactive) (7.5 min), 2.12 (15 min) and 2.35 (30 min).

B43: FS-3072 (peptide)
chain: CARRYRGNDSAGNASASA
Take B43: the “furin cleavage Z-score” value is -0.0765 (inactive) (7.5 min), -0.858 (inactive) (15 min) and -0.417 (inactive) (30 min).

B44: FS-3004 (peptide)
chain: CARNFRFLSSAGNASASA
In the case of B44, the “furin cleavage Z-score” value is, setting by setting: (7.5 min) -0.151 (inactive); (15 min) -0.288 (inactive); (30 min) -1.62 (inactive).

B45: FS-2479 (peptide)
chain: CAPRRRARSLAGNASASA
With B45, the “furin cleavage Z-score” value reads like this: (7.5 min) 10.9 (active); (15 min) 12.2 (active); (30 min) 10.3 (active).

B46: FS-3061 (peptide)
chain: CARRRRARSSAGNASASA
Turning to B46, the “furin cleavage Z-score” value by setting is: (7.5 min) 9.64 (active); (15 min) 8.93 (active); (30 min) 6.98 (active).

B47: FS-3263 (peptide)
chain: CARRRRSRSSAGNASASA
As to B47, the “furin cleavage Z-score” value (7.5 min) is 8.31 (active), the “furin cleavage Z-score” value (15 min) is 9.52 (active) and the “furin cleavage Z-score” value (30 min) was 8.33 (active).

B48: HC717 (peptide)
chain: CAAPQGSRSLAGNASASA
For the sequence B48, the “furin cleavage Z-score” value is, setting by setting: (7.5 min) -0.871 (inactive); (15 min) -1.2 (inactive); (30 min) 0.343 (inactive).

The record behind these values is the supplement of paper PMC3545927.
